“And” between values parts separate entries of the source, which are not always exact repeats. Equal values may be shown once. About 83,000 compounds went through this panel and 20% of them were active in at least one assay; those are over-represented in the sample as a whole.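 Single-dose data. Exposure time 48 hours. Values below 10 considered active.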 The source made the active and inactive calls.
Key:
Experiment in all cases: NCI-60 one-dose screen, 48 h (100 = growth as untreated, 0 = no growth, -100 = all killed)
Conditions in all cases: 10 µM unless noted
SR leukemia = system: SR leukemia
RPMI-8226 leukemia = system: RPMI-8226 leukemia
OVCAR-8 ovarian = system: OVCAR-8 ovarian
OVCAR-5 ovarian = system: OVCAR-5 ovarian
SK-OV-3 ovarian = system: SK-OV-3 ovarian
IGROV1 ovarian = system: IGROV1 ovarian
OVCAR-3 ovarian = system: OVCAR-3 ovarian
HS 578T breast = system: HS 578T breast
NCI/ADR-RES ovarian = system: NCI/ADR-RES ovarian
T-47D breast = system: T-47D breast
BT-549 breast = system: BT-549 breast
MDA-MB-435 melanoma = system: MDA-MB-435 melanoma
SW-620 colon = system: SW-620 colon
MCF7 breast = system: MCF7 breast
HCT-116 colon = system: HCT-116 colon
HCC-2998 colon = system: HCC-2998 colon
KM12 colon = system: KM12 colon
OVCAR-4 ovarian = system: OVCAR-4 ovarian

SMILES	growth (SR leukemia)	growth (RPMI-8226 leukemia)	growth (OVCAR-8 ovarian)	growth (OVCAR-5 ovarian)	growth (SK-OV-3 ovarian)	growth (IGROV1 ovarian)	growth (OVCAR-3 ovarian)	growth (HS 578T breast)	growth (NCI/ADR-RES ovarian)	growth (T-47D breast)	growth (BT-549 breast)	growth (MDA-MB-435 melanoma)	growth (SW-620 colon)	growth (MCF7 breast)	growth (HCT-116 colon)	growth (HCC-2998 colon)	growth (KM12 colon)	growth (OVCAR-4 ovarian)
CC1=C2[C@@H](CC1)[C@]1(C)O[C@@](C(C)C)(C[C@H]1OC(=O)CO)[C@H]2OC(=O)C1CC1c1ccccc1 (some centres undefined)	82% (inactive)	88.8% (inactive)	65.6% (inactive)	78.2% (inactive)	108% (inactive)	87.5% (inactive)	96.5% (inactive)	-2.94% (active)	69% (inactive)	41.5% (inactive)	88.8% (inactive)	96.7% (inactive)	84.6% (inactive)	75.1% (inactive)	89% (inactive)	82.9% (inactive)	73.9% (inactive)	–
COC(=O)/C=C1/SC(=Nc2ccc([N+](=O)[O-])cc2)N(CCc2c[nH]c3ccccc23)C1=O	1.73% (active)	2.18% (active)	42% (inactive)	112% (inactive)	105% (inactive)	62% (inactive)	43.1% (inactive)	63.5% (inactive)	66.9% (inactive)	–	60.8% (inactive)	–	47.3% (inactive)	20.1% (inactive)	21.8% (inactive)	78.3% (inactive)	66.4% (inactive)	66.2% (inactive)
CC(C)=CCc1cc(O)c(O)c2oc3cc(O)cc(O)c3c(=O)c12	25.9% (inactive)	48.2% (inactive)	51.1% (inactive)	75% (inactive)	65.7% (inactive)	55% (inactive)	67.4% (inactive)	92.2% (inactive)	28.2% (inactive)	69.5% (inactive)	75.1% (inactive)	61.1% (inactive)	61.9% (inactive)	91.6% (inactive)	43.1% (inactive)	104% (inactive)	59.8% (inactive)	–
COc1cc(/C=C(/c2ccccc2)[N+](=O)[O-])c(OC)c2c1OCO2	-18.9% (active)	-19.7% (active)	-1.64% (active)	-36.7% (active)	63% (inactive)	-41.8% (active)	-97.4% (active)	31% (inactive)	10.7% (inactive)	-55.9% (active)	-84.4% (active)	-23% (active)	-40.5% (active)	-36.4% (active)	-86.4% (active)	-91% (active)	–	–
O=C(/C=C/c1ccc(Cl)s1)c1ccc(Cl)s1	78.3% (inactive) and 87% (inactive)	89.9% (inactive) and 66.8% (inactive)	107% (inactive) and 102% (inactive)	86.5% (inactive) and 101% (inactive)	94.5% (inactive) and 102% (inactive)	88.9% (inactive)	97.3% (inactive) and 99.3% (inactive)	96.8% (inactive)	104% (inactive) and 99.1% (inactive)	88.8% (inactive) and 96.9% (inactive)	103% (inactive)	87.8% (inactive)	99.7% (inactive) and 95.2% (inactive)	59.3% (inactive) and 60.5% (inactive)	68.2% (inactive) and 85.8% (inactive)	98.8% (inactive) and 102% (inactive)	89% (inactive) and 95.9% (inactive)	–
O=C(NCc1cccnc1)/C(=C\c1ccc(Br)cc1)S(=O)(=O)c1ccccc1	55.9% (inactive)	26.7% (inactive)	3.01% (active)	-41.3% (active)	10.2% (inactive)	-11.3% (active)	-96.7% (active)	14.9% (inactive)	2.59% (active)	-64.6% (active)	-21.2% (active)	-14.9% (active)	-74% (active)	-44.4% (active)	-76% (active)	-76.5% (active)	-48.1% (active)	–
CCCCCCCCCCCCCCCC[N+](C)(C)CCN(Cc1ccc(OC)cc1)c1ncccn1	-45.2% (active) and 56.8% (inactive)	27.2% (inactive)	-72.8% (active) and 56.4% (inactive)	-37% (active) and 67.2% (inactive)	14.6% (inactive) and 67.4% (inactive)	-70.4% (active)	-100% (active) and 45.5% (inactive)	-72.9% (active) and 84.5% (inactive)	72.2% (inactive) and 105% (inactive)	-5.46% (active) and 42.2% (inactive)	-75% (active) and 61.8% (inactive)	-96.8% (active)	-86% (active) and 76.9% (inactive)	20.1% (inactive) and 47.6% (inactive)	-85.6% (active) and -62.4% (active)	-76% (active) and 50.2% (inactive)	-100% (active) and 33.6% (inactive)	–
O=C1/C(=C/c2ccc(-c3ccccc3C(F)(F)F)o2)SC(=S)N1CCc1ccc(O)cc1	14.2% (inactive)	69.8% (inactive)	57.6% (inactive)	77.4% (inactive)	64% (inactive)	12.5% (inactive)	43.4% (inactive)	47.7% (inactive)	43.9% (inactive)	34.8% (inactive)	61.7% (inactive)	-14.4% (active)	32.1% (inactive)	27.7% (inactive)	33.9% (inactive)	81.1% (inactive)	28.2% (inactive)	–
